Source: ChEMBL document CHEMBL1961873, “Compounds: GSK PKIS; Assays: Nanosyn kinase panel” (2012)

Tests used:
[1] = target: T1, Serine/threonine-protein kinase D2 (Homo sapiens) (UniProt Q9BZL6); details: at 1 µM;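 further: mean value of PRKD2 inhibition, from the GSK PKIS screening panel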
T1 sequence (whole entry): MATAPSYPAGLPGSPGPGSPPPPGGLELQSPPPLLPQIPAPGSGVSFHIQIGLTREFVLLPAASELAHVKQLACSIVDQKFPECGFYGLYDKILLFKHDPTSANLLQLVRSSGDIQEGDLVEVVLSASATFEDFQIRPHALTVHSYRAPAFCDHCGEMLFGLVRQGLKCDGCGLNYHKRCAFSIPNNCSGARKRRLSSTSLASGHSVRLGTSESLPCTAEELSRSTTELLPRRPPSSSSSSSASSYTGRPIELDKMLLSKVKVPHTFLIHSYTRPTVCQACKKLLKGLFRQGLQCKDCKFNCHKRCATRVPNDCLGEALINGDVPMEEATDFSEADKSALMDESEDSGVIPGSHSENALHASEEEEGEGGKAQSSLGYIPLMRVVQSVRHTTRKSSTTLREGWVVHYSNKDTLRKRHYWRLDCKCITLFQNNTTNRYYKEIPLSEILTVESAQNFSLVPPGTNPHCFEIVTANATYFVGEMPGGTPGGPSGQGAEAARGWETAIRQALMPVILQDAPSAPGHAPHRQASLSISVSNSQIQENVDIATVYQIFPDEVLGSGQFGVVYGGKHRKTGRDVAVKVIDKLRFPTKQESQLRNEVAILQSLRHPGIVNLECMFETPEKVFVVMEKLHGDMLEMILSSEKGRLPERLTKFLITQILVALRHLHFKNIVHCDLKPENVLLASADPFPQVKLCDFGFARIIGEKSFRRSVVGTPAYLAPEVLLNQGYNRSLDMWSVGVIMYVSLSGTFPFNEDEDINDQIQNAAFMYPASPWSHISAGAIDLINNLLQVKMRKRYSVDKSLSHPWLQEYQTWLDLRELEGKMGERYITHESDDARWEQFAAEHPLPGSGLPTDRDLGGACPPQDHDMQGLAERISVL

[2] = target: T2, Serine/threonine-protein kinase D3 (Homo sapiens) (UniProt O94806); details: at 0.1 µM
T2 sequence (whole entry): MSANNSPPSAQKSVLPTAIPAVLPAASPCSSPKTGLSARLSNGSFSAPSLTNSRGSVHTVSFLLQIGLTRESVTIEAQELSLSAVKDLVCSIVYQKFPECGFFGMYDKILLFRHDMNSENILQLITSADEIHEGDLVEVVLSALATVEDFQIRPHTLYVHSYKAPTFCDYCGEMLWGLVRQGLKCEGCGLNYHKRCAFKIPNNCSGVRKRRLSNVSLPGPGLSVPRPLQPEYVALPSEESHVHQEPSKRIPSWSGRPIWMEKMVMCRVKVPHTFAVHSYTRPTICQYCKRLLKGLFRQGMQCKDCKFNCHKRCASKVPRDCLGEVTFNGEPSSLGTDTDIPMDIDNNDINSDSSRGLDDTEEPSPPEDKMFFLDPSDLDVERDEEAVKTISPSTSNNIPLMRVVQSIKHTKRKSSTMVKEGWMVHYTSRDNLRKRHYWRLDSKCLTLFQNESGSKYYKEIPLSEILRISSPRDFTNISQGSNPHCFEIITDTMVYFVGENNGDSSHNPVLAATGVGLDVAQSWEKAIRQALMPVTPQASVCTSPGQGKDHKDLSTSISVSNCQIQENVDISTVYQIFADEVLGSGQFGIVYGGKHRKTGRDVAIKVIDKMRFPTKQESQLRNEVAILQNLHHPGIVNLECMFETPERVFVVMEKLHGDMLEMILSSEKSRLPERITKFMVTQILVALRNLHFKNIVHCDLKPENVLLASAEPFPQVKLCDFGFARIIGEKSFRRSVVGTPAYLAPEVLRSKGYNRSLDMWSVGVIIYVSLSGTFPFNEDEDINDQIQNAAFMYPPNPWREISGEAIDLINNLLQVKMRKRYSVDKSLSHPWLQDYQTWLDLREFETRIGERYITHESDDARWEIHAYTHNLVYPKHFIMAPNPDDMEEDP

[3] = target: T2, Serine/threonine-protein kinase D3 (Homo sapiens); details: at 1 µM
[4] = target: T3, cGMP-dependent protein kinase 1 (Homo sapiens) (UniProt Q13976); details: at 0.1 µM
T3 sequence (whole entry): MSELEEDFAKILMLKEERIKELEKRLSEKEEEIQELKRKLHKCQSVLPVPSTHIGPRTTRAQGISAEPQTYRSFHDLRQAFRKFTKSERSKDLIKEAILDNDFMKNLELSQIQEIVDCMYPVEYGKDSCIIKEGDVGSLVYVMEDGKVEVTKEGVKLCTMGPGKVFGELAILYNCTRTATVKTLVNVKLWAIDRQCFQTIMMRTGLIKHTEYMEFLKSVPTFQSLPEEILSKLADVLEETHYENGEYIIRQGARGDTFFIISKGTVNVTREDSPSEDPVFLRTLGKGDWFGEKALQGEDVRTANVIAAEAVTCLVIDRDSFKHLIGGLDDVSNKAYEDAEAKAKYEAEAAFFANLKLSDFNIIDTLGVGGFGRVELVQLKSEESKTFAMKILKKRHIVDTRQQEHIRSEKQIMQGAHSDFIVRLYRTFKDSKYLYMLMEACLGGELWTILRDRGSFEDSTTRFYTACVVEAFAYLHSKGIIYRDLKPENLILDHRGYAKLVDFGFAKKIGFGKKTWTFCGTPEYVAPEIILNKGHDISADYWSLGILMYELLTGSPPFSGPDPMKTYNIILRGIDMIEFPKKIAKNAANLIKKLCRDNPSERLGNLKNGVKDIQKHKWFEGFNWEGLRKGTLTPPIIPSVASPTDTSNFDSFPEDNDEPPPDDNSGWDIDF

[5] = target: T3, cGMP-dependent protein kinase 1 (Homo sapiens); details: at 1 µM
[6] = target: T4, cGMP-dependent protein kinase 2 (Homo sapiens) (UniProt Q13237); details: at 0.1 µM
T4 sequence (whole entry): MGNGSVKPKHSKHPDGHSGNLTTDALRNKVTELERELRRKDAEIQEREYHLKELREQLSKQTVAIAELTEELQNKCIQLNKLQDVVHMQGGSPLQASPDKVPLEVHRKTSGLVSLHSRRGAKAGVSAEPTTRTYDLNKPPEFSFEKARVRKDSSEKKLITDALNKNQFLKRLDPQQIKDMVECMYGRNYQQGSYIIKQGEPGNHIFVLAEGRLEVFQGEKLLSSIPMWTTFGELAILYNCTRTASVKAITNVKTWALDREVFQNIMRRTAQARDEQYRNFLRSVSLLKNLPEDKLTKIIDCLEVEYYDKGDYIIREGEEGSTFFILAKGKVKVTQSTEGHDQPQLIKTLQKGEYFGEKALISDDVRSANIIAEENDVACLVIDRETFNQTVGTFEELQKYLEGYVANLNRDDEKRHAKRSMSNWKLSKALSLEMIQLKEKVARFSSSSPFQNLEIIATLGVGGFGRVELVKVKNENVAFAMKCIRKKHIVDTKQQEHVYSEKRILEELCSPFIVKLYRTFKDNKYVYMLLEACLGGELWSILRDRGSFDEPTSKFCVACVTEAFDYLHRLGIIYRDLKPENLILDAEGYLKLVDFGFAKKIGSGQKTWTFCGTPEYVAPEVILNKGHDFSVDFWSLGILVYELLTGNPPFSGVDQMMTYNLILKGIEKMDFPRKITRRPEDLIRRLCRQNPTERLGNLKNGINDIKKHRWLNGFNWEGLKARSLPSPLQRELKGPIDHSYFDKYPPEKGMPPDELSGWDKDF

[7] = target: T4, cGMP-dependent protein kinase 2 (Homo sapiens); details: at 1 µM
[8] = target: T5, cAMP-dependent protein kinase catalytic subunit PRKX (Homo sapiens) (UniProt P51817); details: at 0.1 µM
T5 sequence (whole entry): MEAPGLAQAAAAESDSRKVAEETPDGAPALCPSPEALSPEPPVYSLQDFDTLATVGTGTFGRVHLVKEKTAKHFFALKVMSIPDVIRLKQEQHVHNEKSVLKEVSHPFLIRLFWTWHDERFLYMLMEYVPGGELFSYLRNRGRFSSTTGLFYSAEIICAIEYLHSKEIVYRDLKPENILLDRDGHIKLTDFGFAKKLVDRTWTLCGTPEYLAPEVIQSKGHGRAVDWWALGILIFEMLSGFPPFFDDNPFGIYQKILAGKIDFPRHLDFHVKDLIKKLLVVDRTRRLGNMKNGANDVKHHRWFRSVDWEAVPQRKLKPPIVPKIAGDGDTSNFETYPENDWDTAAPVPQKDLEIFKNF

[9] = target: T5, cAMP-dependent protein kinase catalytic subunit PRKX (Homo sapiens); details: at 1 µM
[10] = target: Rho-associated protein kinase 1 (Homo sapiens) (UniProt Q13464); details: at 0.1 µM
[11] = target: Rho-associated protein kinase 1 (Homo sapiens) (UniProt Q13464); details: at 1 µM
[12] = target: Rho-associated protein kinase 2 (Homo sapiens) (UniProt O75116); details: at 0.1 µM
[13] = target: Rho-associated protein kinase 2 (Homo sapiens) (UniProt O75116); details: at 1 µM
[14] = target: Ribosomal protein S6 kinase alpha-1 (Homo sapiens) (UniProt Q15418); details: at 0.1 µM
[15] = target: Ribosomal protein S6 kinase alpha-1 (Homo sapiens) (UniProt Q15418); details: at 1 µM
[16] = target: Ribosomal protein S6 kinase alpha-3 (Homo sapiens) (UniProt P51812); details: at 0.1 µM
[17] = target: Ribosomal protein S6 kinase alpha-3 (Homo sapiens) (UniProt P51812); details: at 1 µM
[18] = target: Ribosomal protein S6 kinase alpha-2 (Homo sapiens) (UniProt Q15349); details: at 0.1 µM
[19] = target: Ribosomal protein S6 kinase alpha-2 (Homo sapiens) (UniProt Q15349); details: at 1 µM
[20] = target: Ribosomal protein S6 kinase alpha-6 (Homo sapiens) (UniProt Q9UK32); details: at 0.1 µM;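 further: reported value is the mean inhibition of RSK4, from the GSK PKIS kinase inhibitor screen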
Ribosomal protein S6 kinase alpha-6 (Homo sapiens), sequence (Q9UK32 whole entry): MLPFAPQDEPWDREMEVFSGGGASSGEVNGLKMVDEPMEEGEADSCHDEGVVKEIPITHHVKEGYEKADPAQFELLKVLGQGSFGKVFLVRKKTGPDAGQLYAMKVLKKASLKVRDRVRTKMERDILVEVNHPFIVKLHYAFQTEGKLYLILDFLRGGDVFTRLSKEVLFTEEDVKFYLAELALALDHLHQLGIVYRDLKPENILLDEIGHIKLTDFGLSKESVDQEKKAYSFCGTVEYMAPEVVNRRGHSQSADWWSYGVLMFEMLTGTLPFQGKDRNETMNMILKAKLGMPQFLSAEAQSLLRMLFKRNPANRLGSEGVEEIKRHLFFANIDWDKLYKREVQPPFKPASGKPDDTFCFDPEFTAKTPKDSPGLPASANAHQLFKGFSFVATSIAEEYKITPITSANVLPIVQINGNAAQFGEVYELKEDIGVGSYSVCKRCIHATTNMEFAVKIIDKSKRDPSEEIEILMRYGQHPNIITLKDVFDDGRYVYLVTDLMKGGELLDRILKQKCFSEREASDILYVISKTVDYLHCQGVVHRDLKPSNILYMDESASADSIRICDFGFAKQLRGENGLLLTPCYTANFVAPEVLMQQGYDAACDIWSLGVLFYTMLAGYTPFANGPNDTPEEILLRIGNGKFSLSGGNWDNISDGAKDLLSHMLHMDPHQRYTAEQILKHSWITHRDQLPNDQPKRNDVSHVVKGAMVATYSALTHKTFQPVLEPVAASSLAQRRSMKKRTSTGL

Ribosomal protein S6 kinase alpha-1 (Homo sapiens), sequence (Q15418 whole entry): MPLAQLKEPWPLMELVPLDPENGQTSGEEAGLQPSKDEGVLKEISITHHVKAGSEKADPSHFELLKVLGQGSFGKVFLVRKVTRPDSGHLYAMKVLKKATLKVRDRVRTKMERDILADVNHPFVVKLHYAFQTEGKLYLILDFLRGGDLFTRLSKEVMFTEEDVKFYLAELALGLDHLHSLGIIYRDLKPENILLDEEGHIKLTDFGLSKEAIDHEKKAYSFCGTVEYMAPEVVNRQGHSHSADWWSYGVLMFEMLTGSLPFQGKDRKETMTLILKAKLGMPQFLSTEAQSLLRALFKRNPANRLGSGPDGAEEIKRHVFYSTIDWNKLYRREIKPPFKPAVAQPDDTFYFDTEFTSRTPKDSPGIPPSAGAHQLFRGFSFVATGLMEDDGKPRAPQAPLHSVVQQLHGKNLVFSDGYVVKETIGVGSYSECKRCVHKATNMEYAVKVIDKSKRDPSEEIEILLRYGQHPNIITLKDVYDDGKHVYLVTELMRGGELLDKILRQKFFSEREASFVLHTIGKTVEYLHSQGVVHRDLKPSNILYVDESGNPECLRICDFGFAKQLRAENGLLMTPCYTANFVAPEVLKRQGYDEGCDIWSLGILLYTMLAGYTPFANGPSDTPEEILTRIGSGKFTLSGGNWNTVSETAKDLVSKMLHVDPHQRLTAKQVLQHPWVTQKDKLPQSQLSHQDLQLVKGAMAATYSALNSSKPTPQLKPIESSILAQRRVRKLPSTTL
Rho-associated protein kinase 1 (Homo sapiens), sequence (Q13464 2-1354 limits assumed): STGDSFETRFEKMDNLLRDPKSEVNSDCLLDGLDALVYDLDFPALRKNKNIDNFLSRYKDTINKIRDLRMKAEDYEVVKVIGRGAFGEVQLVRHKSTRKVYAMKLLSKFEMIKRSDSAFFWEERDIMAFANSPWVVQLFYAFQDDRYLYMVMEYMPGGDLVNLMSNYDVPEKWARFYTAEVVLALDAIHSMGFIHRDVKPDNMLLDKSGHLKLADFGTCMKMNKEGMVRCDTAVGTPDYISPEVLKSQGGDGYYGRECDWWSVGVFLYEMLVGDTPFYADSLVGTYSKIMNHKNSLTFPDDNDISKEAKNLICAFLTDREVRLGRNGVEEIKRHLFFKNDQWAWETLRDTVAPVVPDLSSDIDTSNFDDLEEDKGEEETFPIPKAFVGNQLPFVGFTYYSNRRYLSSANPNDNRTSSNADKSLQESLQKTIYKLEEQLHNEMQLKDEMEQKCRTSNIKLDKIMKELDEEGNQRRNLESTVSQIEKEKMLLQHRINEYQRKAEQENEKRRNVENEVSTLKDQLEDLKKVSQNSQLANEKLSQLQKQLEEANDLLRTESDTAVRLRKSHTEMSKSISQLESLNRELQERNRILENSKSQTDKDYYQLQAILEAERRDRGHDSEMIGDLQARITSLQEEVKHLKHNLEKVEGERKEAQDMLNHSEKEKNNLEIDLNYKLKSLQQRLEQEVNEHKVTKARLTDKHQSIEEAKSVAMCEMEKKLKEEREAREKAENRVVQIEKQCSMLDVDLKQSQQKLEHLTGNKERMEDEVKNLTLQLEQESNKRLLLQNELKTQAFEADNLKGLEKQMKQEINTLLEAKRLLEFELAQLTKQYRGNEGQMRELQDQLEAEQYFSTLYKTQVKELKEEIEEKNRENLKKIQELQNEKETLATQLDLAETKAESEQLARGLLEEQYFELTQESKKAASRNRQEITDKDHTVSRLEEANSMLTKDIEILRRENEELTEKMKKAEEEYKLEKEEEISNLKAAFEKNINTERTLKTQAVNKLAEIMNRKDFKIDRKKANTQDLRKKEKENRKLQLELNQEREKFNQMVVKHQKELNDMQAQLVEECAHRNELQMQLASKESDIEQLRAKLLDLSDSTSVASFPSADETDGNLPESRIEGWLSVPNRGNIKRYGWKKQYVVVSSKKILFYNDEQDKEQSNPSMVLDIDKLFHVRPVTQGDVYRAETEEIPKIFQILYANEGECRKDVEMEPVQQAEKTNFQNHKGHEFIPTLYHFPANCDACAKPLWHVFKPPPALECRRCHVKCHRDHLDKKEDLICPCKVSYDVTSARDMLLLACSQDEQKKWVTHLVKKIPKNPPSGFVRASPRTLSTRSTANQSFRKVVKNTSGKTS
Ribosomal protein S6 kinase alpha-3 (Homo sapiens), sequence (P51812 whole entry): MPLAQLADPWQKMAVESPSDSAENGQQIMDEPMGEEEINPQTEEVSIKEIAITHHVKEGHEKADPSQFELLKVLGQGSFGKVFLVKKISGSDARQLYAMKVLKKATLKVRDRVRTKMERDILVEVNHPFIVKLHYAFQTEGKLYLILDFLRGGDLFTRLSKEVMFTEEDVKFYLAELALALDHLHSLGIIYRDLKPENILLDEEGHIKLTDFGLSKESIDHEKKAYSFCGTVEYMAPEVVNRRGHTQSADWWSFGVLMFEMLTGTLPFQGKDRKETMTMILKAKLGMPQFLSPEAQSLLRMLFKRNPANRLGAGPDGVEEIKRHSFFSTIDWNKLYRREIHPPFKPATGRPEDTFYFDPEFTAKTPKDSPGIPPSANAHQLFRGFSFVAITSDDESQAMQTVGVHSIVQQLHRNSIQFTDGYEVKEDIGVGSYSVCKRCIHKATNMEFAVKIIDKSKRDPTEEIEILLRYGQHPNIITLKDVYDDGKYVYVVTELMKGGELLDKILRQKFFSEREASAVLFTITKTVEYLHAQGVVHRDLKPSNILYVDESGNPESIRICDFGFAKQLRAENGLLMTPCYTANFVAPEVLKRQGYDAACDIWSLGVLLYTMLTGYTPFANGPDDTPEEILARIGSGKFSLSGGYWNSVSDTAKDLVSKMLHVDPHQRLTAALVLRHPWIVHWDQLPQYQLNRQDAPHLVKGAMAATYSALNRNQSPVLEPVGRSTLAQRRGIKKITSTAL
Ribosomal protein S6 kinase alpha-2 (Homo sapiens), sequence (Q15349 whole entry): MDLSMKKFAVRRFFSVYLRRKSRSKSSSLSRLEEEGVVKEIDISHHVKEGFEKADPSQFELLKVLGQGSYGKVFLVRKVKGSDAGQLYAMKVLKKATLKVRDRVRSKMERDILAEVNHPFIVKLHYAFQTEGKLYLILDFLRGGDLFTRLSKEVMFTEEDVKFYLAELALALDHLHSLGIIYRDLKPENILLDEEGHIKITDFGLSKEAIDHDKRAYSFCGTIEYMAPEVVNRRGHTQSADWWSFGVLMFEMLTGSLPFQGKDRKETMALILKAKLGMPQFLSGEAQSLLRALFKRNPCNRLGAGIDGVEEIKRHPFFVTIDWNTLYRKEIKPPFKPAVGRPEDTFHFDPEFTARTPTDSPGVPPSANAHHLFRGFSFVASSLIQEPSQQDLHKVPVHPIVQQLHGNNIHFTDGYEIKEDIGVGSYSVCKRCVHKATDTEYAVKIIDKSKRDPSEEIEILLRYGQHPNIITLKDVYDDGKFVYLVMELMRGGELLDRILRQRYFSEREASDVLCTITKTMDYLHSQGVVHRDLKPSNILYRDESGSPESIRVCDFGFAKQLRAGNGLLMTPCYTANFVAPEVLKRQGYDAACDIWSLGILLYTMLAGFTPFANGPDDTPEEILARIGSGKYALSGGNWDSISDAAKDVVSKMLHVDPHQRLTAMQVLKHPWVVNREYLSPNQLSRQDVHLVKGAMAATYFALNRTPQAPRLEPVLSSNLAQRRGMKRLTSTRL

| SMILES | inhibition [1] [%] | inhibition [2] [%] | inhibition [3] [%] | inhibition [4] [%] | inhibition [5] [%] | inhibition [6] [%] | inhibition [7] [%] | inhibition [8] [%] | inhibition [9] [%] | inhibition [10] [%] | inhibition [11] [%] | inhibition [12] [%] | inhibition [13] [%] | inhibition [14] [%] | inhibition [15] [%] | inhibition [16] [%] | inhibition [17] [%] | inhibition [18] [%] | inhibition [19] [%] | inhibition [20] [%] |
| --- | --- | --- | --- | --- | --- | --- | --- | --- | --- | --- | --- | --- | --- | --- | --- | --- | --- | --- | --- | --- |
| Nc1nonc1-c1nc2cnccc2n1C1CCCCC1 | 4.59 | -1.73 | 2.27 | 14.4 | 61.2 | 41.1 | 80.9 | 3.71 | 21.7 | 31 | 78.4 | 42.4 | 83.4 | 52.1 | 86.4 | 40.9 | 81.4 | 70 | 92.6 | 6.78 |
| Cc1cc(-c2ccco2)cc(C)c1/C=C/c1cncc(-c2nn[nH]n2)c1 | 2.37 | 2.09 | 1.22 | -0.2 | -0.46 | 0.23 | -1.21 | 0.69 | -0.08 | 0.84 | 1.58 | 0.76 | 1.41 | 0.75 | 1.35 | 0.67 | 0.7 | 1.44 | 0.92 | -0.24 |
| COc1cccc(-n2ncc3c(N/N=C/c4ccncc4)ncnc32)c1 | 9.06 | 5.79 | 9.03 | 3.25 |  | 1.96 | 6.05 | 1.85 | 2.86 | 2.51 | 9.67 | 4.97 | 19.4 | 3.51 | 7.17 | 1.43 | 4.26 | 2.35 | 4.92 | 2.25 |
| NS(=O)(=O)c1ccc(N/C=C2\C(=O)Nc3ccc4ncsc4c32)cc1 | 58.2 | 13.7 | 54.2 | 4.89 | 16.7 | 9.85 | 47.9 | 2.57 | 6.55 | 6.26 | 33 | 12 | 47.5 | 4.22 | 31.3 | 6.13 | 36 | 16.5 | 66.1 | 12.6 |
